This note sets out measurements from PubChem BioAssay (NCI).

The panel holds about 83,000 compounds, 20% with a hit somewhere; the sample as a whole holds those more often.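 Each cell line was grown in a 96-well plate and treated with one concentration of compound for 48 hours. Values below 10 were considered active.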 Activity calls are given as the source filed them.

One assay deals with SNB-19 CNS. As to the kind of experiment: NCI-60 one-dose screen, 48 h (100 = growth as untreated, 0 = no growth, -100 = all killed). The following applies: 10 µM.
Turning to `S=C1SCC(c2ccccc2)S1` (stereo not drawn), the growth was 97.8% (inactive).

`Nc1ncnc2[nH]c(=O)[nH]c12`: the growth was 97.5% (inactive).

Consider `Cc1ccc(S(=O)(=O)Oc2ccc3c4c(c(=O)oc3c2)CCCCC4)cc1`, for which the growth was 86.8% (inactive).

With `CCN(CC)CCSCCN(CC)CC`, the growth is 106% (inactive).

For the compound `O=C(Nc1ccccc1)Nc1cccc(-n2cc(-c3ccncc3)c(-c3ccc(O)c(Cl)c3)n2)c1`, the growth is 77.2% (inactive).

`O=C(Nc1cccc(-n2cc(-c3ccncc3)c(-c3ccc(O)c(Cl)c3)n2)c1)c1cccc(C(F)(F)F)c1`: the growth was 69.7% (inactive).

In the case of `O=C(CC(NC(=O)OCc1ccccc1)C(=O)OCc1ccccc1)OCc1ccccc1` (stereo not drawn), the growth is 109% (inactive).

With `COc1ccc(Oc2nc(NC3CCCC3)nc(Sc3ccc(OC)cc3)n2)cc1`, the growth is 90.9% (inactive).

Regarding `COc1ccc(-c2nn(-c3cccc(NC(=O)c4ccc(N5CCOCC5)c(C(F)(F)F)c4)c3)cc2-c2ccncc2)cc1Cl`, the growth was 81.4% (inactive).

Turning to `COc1ccc(-c2nn(-c3cccc(NC(=O)Nc4ccccc4)c3)cc2-c2ccncc2)cc1Cl`, the growth was 83.5% (inactive).

With `CCCCCCCCCCCCCCCC(=O)OC1[C@@H](OC(=O)CCCCCCCCCCCCCCC)[C@@H](C(=O)N[C@@H](CCCCN)C(=O)OC)O[C@H]1n1cnc2c(=O)[nH]c(NC(=O)C(C)C)nc21` (stereo partly drawn), the growth was 93.5% (inactive).

As for `CCc1ccc2c(c1)N(CCO)C1=C(C(=O)OC1)C2c1cc(OC)c(OC)c(OC)c1` (stereo not drawn), the growth is 21.7% (inactive).

For `O=S(=O)(NCCCNc1nccc(-c2c(-c3ccc(F)cc3)nc3sccn23)n1)c1ccc2ccccc2c1`, the growth is 82.4% (inactive).

For `CN(C)c1ccc(/C=C/C=N/NC(=O)c2cc(O)c(O)c(O)c2)cc1`, the growth was 79.9% (inactive).

For `Cc1ccc(S(=O)(=O)OCCN(CCOS(=O)(=O)c2ccc(C)cc2)c2c[nH]c(=O)[nH]c2=O)cc1`, the growth is 100% (inactive).

For `O=c1oc2cc(OS(=O)(=O)c3ccccc3)ccc2c2c1CCCCC2`, the growth is 77% (inactive).

In the case of `COc1ccc(-c2nn(-c3cccc(NC(=O)c4ccc5c(c4)OCCO5)c3)cc2-c2ccncc2)cc1Cl`, the growth was 70.8% (inactive).

As to `Cc1ncc(-c2ccoc2)c(NC2CCCCCC2)n1`, the growth was 105% (inactive).

Take `Clc1ccc(Sc2nc(NC3CC3)nc(Sc3ccc(Cl)cc3)n2)cc1`: the growth was 105% (inactive).

Regarding `CN(C)CCN1C(=O)c2cccc3c(-c4ccc5ncn(C6CCCCC6)c5c4)ccc(c23)C1=O`, the growth was 23.3% (inactive).

For `O=C(Nc1cccc(-n2cc(-c3ccncc3)c(-c3ccc(O)c(Cl)c3)n2)c1)Nc1cccc(C(F)(F)F)c1`, the growth was 32.2% (inactive).

For `CN(C)Cc1cn(-c2ncc(-c3ccc(C(F)(F)F)cc3)c(NC3CCCCCC3)n2)nn1`, the growth was 92.1% (inactive).

Take `COc1ccc(/C=C/C(C)=N/OCC(=O)O)cc1`: the growth is 103% (inactive).

Consider `COc1ccc(-c2nn(-c3cccc(NC(=O)c4cc(C(F)(F)F)cc(C(F)(F)F)c4)c3)cc2-c2ccncc2)cc1Cl`, for which the growth was 90.8% (inactive).

Regarding `O=C1CC[C@@H]2CCCC[C@@H]2C1`, the growth was 102% (inactive).

Turning to `COc1ccc(C2=NN(C(=O)c3ccc(S(C)(=O)=O)cc3)C(c3ccc(OC)c(OC)c3)C2)c(OC)c1` (stereo not drawn), the growth is 99.1% (inactive).

Turning to `O=C1OCC2=C1C(c1cccc(Cl)c1)c1cc3c(cc1N2CCO)CCC3` (stereo not drawn), the growth was 29.8% (inactive).

Regarding `COc1ccc2c(c1)N(CCO)C1=C(C(=O)OC1)C2c1cc(OC)c(OC)c(OC)c1` (stereo not drawn), the growth was 19.1% (inactive).

Consider `CCOC(=O)c1ccoc1`, for which the growth was 97.7% (inactive).

On to `O=S(=O)(NCCNc1nccc(-c2c(-c3ccc(F)cc3)nc3sccn23)n1)c1ccc2ccccc2c1`, for which the growth is 105% (inactive).

For the compound `CC1=C(N2CCOCC2)C(N2CCOCC2)=C(C)C(=O)C1=O`, the growth was 103% (inactive).

Regarding `O=C1OCC2=C1C(c1ccc(Cl)c(Cl)c1)c1cc3c(cc1N2CCO)OCCO3` (stereo not drawn), the growth is 33.1% (inactive).

`COc1cc2c(cc1OC)N(CCO)C1=C(C(=O)OC1)C2c1ccc(Cl)c(Cl)c1` (stereo not drawn): the growth is 98.3% (inactive).

As for `O=C1NC(=O)c2ncccc21`, the growth is 107% (inactive).

With `CNc1ncc(-c2ccc(C(F)(F)F)cc2)c(NC2CCCCCC2)n1`, the growth is 85.2% (inactive).

Take `COc1ccc(/C(=C2/O[C@@H]([C@H]3COC(C)(C)O3)[C@H]3OC(C)(C)O[C@@H]23)c2cc(OC)c(OC)c(OC)c2)cc1O`: the growth was 27.6% (inactive).

`O=C(NC(Cc1ccc(O)cc1)C(=O)N=Nc1c(O)[nH]c2ccccc12)c1ccccc1` (stereo not drawn): the growth was 96.9% (inactive).

As to `O=C(CNC(=O)OCc1ccccc1)NCC(=O)Oc1ccc([N+](=O)[O-])cc1`, the growth was 111% (inactive).

Consider `COc1cc2nc(Nc3cccc(C(=O)O)c3)nc(N)c2cc1OC`, for which the growth is 102% (inactive).

The subject of a further assay is U251 CNS. The description is as above. The following applies: 10 µM.
For `S=C1SCC(c2ccccc2)S1` (stereo not drawn), the growth is 95.5% (inactive).

With `Nc1ncnc2[nH]c(=O)[nH]c12`, the growth is 97.8% (inactive).

For `Cc1ccc(S(=O)(=O)Oc2ccc3c4c(c(=O)oc3c2)CCCCC4)cc1`, the growth was 38.7% (inactive).

On to `CCN(CC)CCSCCN(CC)CC`, for which the growth is 91.7% (inactive).

As for `O=C(Nc1ccccc1)Nc1cccc(-n2cc(-c3ccncc3)c(-c3ccc(O)c(Cl)c3)n2)c1`, the growth is -9.56% (active).

`O=C(Nc1cccc(-n2cc(-c3ccncc3)c(-c3ccc(O)c(Cl)c3)n2)c1)c1cccc(C(F)(F)F)c1`: the growth was -27.9% (active).

With `O=C(CC(NC(=O)OCc1ccccc1)C(=O)OCc1ccccc1)OCc1ccccc1` (stereo not drawn), the growth was 90.4% (inactive).

For the compound `COc1ccc(Oc2nc(NC3CCCC3)nc(Sc3ccc(OC)cc3)n2)cc1`, the growth was 44.4% (inactive).

For `COc1ccc(-c2nn(-c3cccc(NC(=O)c4ccc(N5CCOCC5)c(C(F)(F)F)c4)c3)cc2-c2ccncc2)cc1Cl`, the growth was 23.6% (inactive).

For `COc1ccc(-c2nn(-c3cccc(NC(=O)Nc4ccccc4)c3)cc2-c2ccncc2)cc1Cl`, the growth was -35.8% (active).

For `CCCCCCCCCCCCCCCC(=O)OC1[C@@H](OC(=O)CCCCCCCCCCCCCCC)[C@@H](C(=O)N[C@@H](CCCCN)C(=O)OC)O[C@H]1n1cnc2c(=O)[nH]c(NC(=O)C(C)C)nc21` (stereo partly drawn), the growth is 90.2% (inactive).

For `CCc1ccc2c(c1)N(CCO)C1=C(C(=O)OC1)C2c1cc(OC)c(OC)c(OC)c1` (stereo not drawn), the growth is 10.9% (inactive).

As to `O=S(=O)(NCCCNc1nccc(-c2c(-c3ccc(F)cc3)nc3sccn23)n1)c1ccc2ccccc2c1`, the growth was 27.4% (inactive).

As for `CN(C)c1ccc(/C=C/C=N/NC(=O)c2cc(O)c(O)c(O)c2)cc1`, the growth is 59.7% (inactive).

`Cc1ccc(S(=O)(=O)OCCN(CCOS(=O)(=O)c2ccc(C)cc2)c2c[nH]c(=O)[nH]c2=O)cc1`: the growth is 95% (inactive).

Regarding `O=c1oc2cc(OS(=O)(=O)c3ccccc3)ccc2c2c1CCCCC2`, the growth was 34.4% (inactive).

For `COc1ccc(-c2nn(-c3cccc(NC(=O)c4ccc5c(c4)OCCO5)c3)cc2-c2ccncc2)cc1Cl`, the growth was -9.64% (active).

`Cc1ncc(-c2ccoc2)c(NC2CCCCCC2)n1`: the growth is 93.5% (inactive).

Take `Clc1ccc(Sc2nc(NC3CC3)nc(Sc3ccc(Cl)cc3)n2)cc1`: the growth is 80% (inactive).

As for `CN(C)CCN1C(=O)c2cccc3c(-c4ccc5ncn(C6CCCCC6)c5c4)ccc(c23)C1=O`, the growth is 12.6% (inactive).

As for `O=C(Nc1cccc(-n2cc(-c3ccncc3)c(-c3ccc(O)c(Cl)c3)n2)c1)Nc1cccc(C(F)(F)F)c1`, the growth was -70.8% (active).

Take `CN(C)Cc1cn(-c2ncc(-c3ccc(C(F)(F)F)cc3)c(NC3CCCCCC3)n2)nn1`: the growth is 73.3% (inactive).

Turning to `COc1ccc(/C=C/C(C)=N/OCC(=O)O)cc1`, the growth was 95.2% (inactive).

As to `COc1ccc(-c2nn(-c3cccc(NC(=O)c4cc(C(F)(F)F)cc(C(F)(F)F)c4)c3)cc2-c2ccncc2)cc1Cl`, the growth was 54.7% (inactive).

On to `O=C1CC[C@@H]2CCCC[C@@H]2C1`, for which the growth is 108% (inactive).

Regarding `COc1ccc(C2=NN(C(=O)c3ccc(S(C)(=O)=O)cc3)C(c3ccc(OC)c(OC)c3)C2)c(OC)c1` (stereo not drawn), the growth is 106% (inactive).

On to `O=C1OCC2=C1C(c1cccc(Cl)c1)c1cc3c(cc1N2CCO)CCC3` (stereo not drawn), for which the growth is 3.51% (active).

As to `COc1ccc2c(c1)N(CCO)C1=C(C(=O)OC1)C2c1cc(OC)c(OC)c(OC)c1` (stereo not drawn), the growth was 9.9% (active).

Regarding `CCOC(=O)c1ccoc1`, the growth is 101% (inactive).

Consider `O=S(=O)(NCCNc1nccc(-c2c(-c3ccc(F)cc3)nc3sccn23)n1)c1ccc2ccccc2c1`, for which the growth was 71% (inactive).

Turning to `CC1=C(N2CCOCC2)C(N2CCOCC2)=C(C)C(=O)C1=O`, the growth is 101% (inactive).

Regarding `O=C1OCC2=C1C(c1ccc(Cl)c(Cl)c1)c1cc3c(cc1N2CCO)OCCO3` (stereo not drawn), the growth was 18.2% (inactive).

With `COc1cc2c(cc1OC)N(CCO)C1=C(C(=O)OC1)C2c1ccc(Cl)c(Cl)c1` (stereo not drawn), the growth is 96.8% (inactive).

Regarding `O=C1NC(=O)c2ncccc21`, the growth is 106% (inactive).

With `CNc1ncc(-c2ccc(C(F)(F)F)cc2)c(NC2CCCCCC2)n1`, the growth is 58.9% (inactive).

For `COc1ccc(/C(=C2/O[C@@H]([C@H]3COC(C)(C)O3)[C@H]3OC(C)(C)O[C@@H]23)c2cc(OC)c(OC)c(OC)c2)cc1O`, the growth is 61.2% (inactive).

Regarding `O=C(NC(Cc1ccc(O)cc1)C(=O)N=Nc1c(O)[nH]c2ccccc12)c1ccccc1` (stereo not drawn), the growth was 97.7% (inactive).

Consider `O=C(CNC(=O)OCc1ccccc1)NCC(=O)Oc1ccc([N+](=O)[O-])cc1`, for which the growth was 11.8% (inactive).

Turning to `COc1cc2nc(Nc3cccc(C(=O)O)c3)nc(N)c2cc1OC`, the growth is 99% (inactive).
